Compounds with a hit are over-represented: about 6.5% of the library has one in this group of screens.
MARV entry inh – qHTS for inhibitors of binding or entry into cells for Marburg Virus. Marburg virus pseudotyped entry inhibition, cell reporter. Potency, µM (highest dose often 37.8 µM), inactives show top-dose activity change, negative = inhibition, actives largely listed as inhibitors. 300,000 tested, 1.8% active; calls by dose curve; tested in HEK293 cells; further: potency means the concentration at half of the fitted maximal effect
Vaccinia Venus – qHTS for Stage-Specific Inhibitors of Vaccinia Orthopoxvirus: Venus Reporter Primary qHTS; Potency, µM (doses to about 36.5 µM), inactives show at the highest dose activity change, negative = inhibition, hits mostly inhibitors; Vaccinia virus Venus reporter expression, fluorescence; 330,000 tested, 0.46% active; calls by dose curve; tested in A549 cells; further: potency means the concentration at half of the fitted maximal effect; nearly all actives have a fitted effect of over 30% in size
VACV mCherry inh – qHTS for Stage-Specific Inhibitors of Vaccinia Orthopoxvirus: mCherry Reporter Primary qHTS | AID 720579, 2013 | Vaccinia virus mCherry reporter infection, fluorescence | Potency, µM (top dose mostly 36.5 µM), for the others: at the top dose activity change, negative = inhibition, most hits filed as inhibitors | 310,000 tested, 0.63% active; calls by dose curve; tested in A549 cells; further: potency means the concentration at half of the fitted maximal effect; nearly all actives have a fitted effect of over 35% in size
FMDV inh – High Throughput Screening for Foot and Mouth Disease Virus Antivirals; Potency, µM (highest dose often 57.9 µM), without a hit: at the highest dose activity change, negative = inhibition, usual class: inhibitors; FMDV antiviral cell-based qHTS; 410,000 tested, 1.2% active; calls by dose curve; tested in HEK293T cells; further: read-out not given here; potency means the concentration at half of the fitted maximal effect; nearly all actives have a fitted effect of over 45% in size
HCMV inh – qHTS Assay for inhibitors of the human cytomegalovirus (HCMV) | HFF cells, HCMV-luciferase reporter, 72 h; hits give low values | activity change, negative = inhibition, % at 57.5 µM | 410,000 tested, 4.5% active | AID 1259415, 2018; in the data active means activity change below about -60%; inconclusive means no clear call, values can overlap the other calls; inactive means above about -39%
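Compounds were evaluated in HFFs infected with an HCMV luciferase reporter virus (MOI 1 PFU/cell). Luciferase in lysates collected 72 h post infection served as the replication measure.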
Lassa entry inh – qHTS for Inhibitors of binding or entry into cells for Lassa Virus. Lassa virus pseudotype entry inhibition, cell reporter. Potency, µM (highest dose often 37.9 µM), for the others: at the top dose activity change, negative = inhibition, usual class: inhibitors. 300,000 tested, 1.2% active. AID 540256, 2011; calls by dose curve; tested in HEK293 cells; further: potency means the concentration at half of the fitted maximal effect; nearly all actives have a fitted effect of over 50% in size
* marks the source's active call; other numbers are inactive results; i = inactive; ? = inconclusive; . = no result shown; [ ] = another dose, or the depositor's remark. On the % scale 0 is the no-effect control and ±100 the full control effect.

SMILES	MARV entry inh	Vaccinia Venus	VACV mCherry inh	FMDV inh	HCMV inh	Lassa entry inh
Cc1cc(F)ccc1S(=O)(=O)Nc1ccccc1C(=O)Nc1ccccc1-c1nc2ccccc2[nH]1	?	?	?	0%	.	11µM*
O=C(NC1CCN(Cc2ccccc2)CC1)c1ccc2c(c1)[nH]c(=O)n2Cc1ccc(F)cc1	2.8µM*	?	?	?	-86*	?
NNC(=O)c1cc2cc3ccccc3nc2s1	3%	.	.	41%	-66*	-20%
CCOC(=O)CN1C(=O)CC(C[C@@H](O)C2C[C@@H](C)C[C@H](C)C2=O)CC1=O (stereo not given in full)	.	-8%[60.7 µM]	i	-15%	.	.
CC(=O)Nc1c([N+](=O)[O-])cc(C)c(Cl)c1[N+](=O)[O-]	?	-27%	?	-13%	-77*	-17%[46.1 µM]
C[C@H]1C=C2C=C[C@H](C)[C@H](CC[C@@H]3C[C@@H](O)CC(=O)O3)[C@H]2[C@@H](OC(=O)[C@@H](C)CCO)C1	.	.	.	-23%	.	.
COc1ccccc1Nc1c2c(nc3ccc(NC(=O)c4cccc(F)c4)cc13)CCCC2	?	?	11µM*	32µM*	-107*	?
CC(C)Nc1ccc(Nc2ccnc3cc4ccccc4cc23)cc1	5.2µM*	?	?	-29%	-100*	6.3µM*
Nc1ccccc1C(=O)NCCCN1CCOCC1	1%	-4%	-2%	9%	-105*	3%
CSc1nncc(/C(C)=N\Nc2cccc(C)c2)n1	9%	-15%	-19%[1.46 µM]	-18%	?	9%
COc1cccc(C(=O)C(=O)NC(C)(C)C)c1	.	.	.	.	38	.
Cc1nc2c(-c3ccccc3)c(C)[nH]n2c(=O)c1Cc1ccc(Br)cc1	?	-8%[7.34 µM]	-19%[7.34 µM]	?	-97*	?
CCOC(=O)c1ccc(N2C(=O)c3n[nH]c(-c4cccs4)c3C2c2ccc(C(C)C)cc2)cc1 (stereo not given)	?	-21%	-25%	?	-106*	-19%[46.1 µM]
CCOc1ccc(C(=O)c2cc([N+](=O)[O-])ccc2N2CCOCC2)cc1	?	?	?	?	-90*	?
O=S(=O)(c1ccc(Cl)s1)N1CCN(C/C=C/c2ccccc2)CC1	?	.	.	-30%	-40	23µM*
CCCS(=O)(=O)c1nc(S(=O)(=O)c2ccc(C)cc2)c(NC)s1	8%[46.1 µM]	-11%	-15%	-12%	-8	-19%[46.1 µM]
CC(C)C(=O)N1CCN(c2ccc(NC(=O)c3cccs3)cc2Cl)CC1	.	.	.	?	-85*	.
O=C(Cn1c(-c2cccs2)cc2cc(Cl)ccc21)N1CCCCC1	.	-13%	-2%	-6%	-13	-9%[46.1 µM]
C(=CCSc1ccccn1)CSc1ccccn1	.	.	.	.	6	.
CC(=O)c1ccc(NC(=O)CSc2nnc3ccc(-c4ccc(Cl)cc4)nn23)cc1	.	-13%	-4%	-3%	40	14%[46.1 µM]
Cc1ccc(CCNC(=O)C2CCN(S(=O)(=O)c3ccc4c(c3)NC(=O)C(C)S4)CC2)cc1 (stereo not given)	?	-27%	i	32µM*	?	?
Cc1ncoc1C(=O)N1CCOc2ccc(CN3CCN(c4ccccn4)CC3)cc2C1	.	-9%	-11%	-17%	.	.
CCOC(=O)c1ccc(NC(=O)NCCOCCn2c(=O)oc3ccccc32)cc1	-26%[46.1 µM]	-14%	-9%	?	-27	0%[46.1 µM]
C=C1C(=O)[C@]23C[C@H]1CC[C@H]2[C@]1(C)[C@@H](OC(C)=O)CC[C@@](C)(C(=O)OC)[C@H]1C[C@@H]3OC(C)=O	.	?	?	11µM*	-100*	.
COCCNC(=S)N1CCc2cc(OC)c(OC)cc2C1COc1cc(C)cc(C)c1 (stereo not given)	7.9µM*	-28%	i	-14%	21	-1%
SMILES	MARV entry inh	Vaccinia Venus	VACV mCherry inh	FMDV inh	HCMV inh	Lassa entry inh
Cc1ccc(S(=O)(=O)c2nc(NCCN(C)C)sc2Cl)cc1	?	.	.	-21%	?	-17%
Fc1ccccc1CNC1CN2CCC1CC2 (stereo not given)	1%[46.1 µM]	-3%	-10%	2%	-28	.
COc1cc(S(=O)(=O)NCc2ccncc2)ccc1Br	?	-21%	-28%	-23%	-70*	?
COc1ccccc1-c1c(C)nn2c(N3CCN(c4ccc(Cl)cc4)CC3)cc(C)nc12	.	?	?	?	-14	-2%[46.1 µM]
COc1ccc(CCNC(=O)c2ccc3c(c2)CCN3S(=O)(=O)c2ccccc2)cc1	-22%[46.1 µM]	-10%	-17%	4%	?	?
CN(C(=O)CNC(=O)OCc1ccccc1)c1ccc(Br)cc1C(=O)c1ccccc1Cl	5.8µM*	?	?	?	?	?
Nc1ccc(-c2cc3ccccc3c(=O)o2)cc1	.	-9%	?	?	-62*	.
Cc1c(N=Nc2c(-c3ccc([N+](=O)[O-])cc3)[nH]n(C(N)=S)c2=O)cccc1[N+](=O)[O-]	2.8µM*	-14%	?	?	-96*	?
CN(C)N=Nc1ccc(/C=C2\C=Cc3ccccc32)cc1	.	-15%	-16%	.	.	.
Cc1cc(NCc2ccccn2)n2nc(C)c(-c3ccccc3)c2n1	10µM*	?	5.6µM*	-7%	-83*	?
O=C(OC(C(=O)N1CCOCC1)c1ccccc1)c1c2c(nc3ccccc13)CCCC2 (stereo not given)	.	9%	38%	.	.	.
COc1cccc2c1C(=O)c1c(O)c3c(c(O)c1C2=O)C[C@@](O)(C(=O)CO)C[C@@H]3O[C@@H]1C[C@H](N)[C@H](O)[C@H](C)O1	.	.	.	-18%	.	.
Cc1nc(N2CCN(c3ccccn3)CC2)c2c(C)c(C(=O)Nc3ccc(F)cc3Cl)sc2n1	.	.	.	11µM*	?	.
O=C(C[n+]1ccc(/C=C/c2ccccc2)cc1)c1ccc2c(c1)OCCO2	?	-25%	-15%	-23%	-83*	?
COc1cccc2c1C(=O)c1c(O)c3c(c(O)c1C2=O)CC(O)(C(C)=NO)CC3OC1CC(N)C(O)C(C)O1 (stereo not given)	?	i	384%	25%	-100*	?
O=C(CNC(=O)c1ccccc1)OCC(=O)c1cccc2ccccc12	.	-13%	24%	.	.	.
COc1cccc([C@@H]2Oc3ccc(Br)cc3C[C@@H]2OC(=O)Nc2cc(OC)c(OC)c(OC)c2)c1	-5%[14.2 µM]	.	.	.	.	.
Cc1nc2cnc(N(C)C)nc2n(CCC#N)c1=O	.	.	.	6%	.	.
CCSc1nnc(NC(=O)COc2ccccc2[N+](=O)[O-])s1	?	-24%	-10%	?	-87*	18%[46.1 µM]
O=C(CSC1=NCCS1)c1ccc(Cl)cc1	0%	-17%	i	-10%	42	-18%
COc1ccc(CN(C(=O)c2ccccc2F)C2CCS(=O)(=O)C2)cc1 (stereo not given)	8%[46.1 µM]	-15%	-17%	5%	30	4%[46.1 µM]
O=C(Nc1c(C(=O)c2ccccc2)oc2ccccc12)c1cc(=O)c2ccccc2o1	-6%[46.1 µM]	-2%	-10%	-3%	9	12%[46.1 µM]
CCc1ccc(NC(=O)CN2C(=O)CC(c3ccccc3)Sc3ccccc32)cc1 (stereo not given)	5%[46.1 µM]	-10%	-8%	-13%	-7	.
N#Cc1c(C(F)(F)F)cc(-c2cccs2)nc1SCC(=O)Nc1ccc(F)cc1	.	-3%	-4%	?	-17	-17%[46.1 µM]

From PubChem
